Sampled rows, rich in hits. Any-hit rate of the full collection: about 7%.
rCAG binder: binds r(CAG) RNA repeats. r(CAG) RNA repeat, TO-PRO-1 dye displacement fluorescence. inhibition, % at 3 µM. actives 1.3% (n = 370,000);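 active means inhibition above the plate cutoff, the mean of all test compounds on that plate plus 3 SD, cut at about 35% in these data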;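 further: higher means more dye released from RNA so lower well fluorescence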
ADAM17 inh: ADAM17 inhibition, QFRET primary screen. P78536. recombinant ADAM17, EDANS/DABCYL FRET peptide cleavage. inhibition, % at 6.95 µM. actives 0.83% (n = 370,000). AID 720648;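 active means inhibition above the mean of compounds lying between control limits plus 3 SD, set per campaign, cut at about 8.5% in these data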
Target sequence (P78536 215-824 limits assumed): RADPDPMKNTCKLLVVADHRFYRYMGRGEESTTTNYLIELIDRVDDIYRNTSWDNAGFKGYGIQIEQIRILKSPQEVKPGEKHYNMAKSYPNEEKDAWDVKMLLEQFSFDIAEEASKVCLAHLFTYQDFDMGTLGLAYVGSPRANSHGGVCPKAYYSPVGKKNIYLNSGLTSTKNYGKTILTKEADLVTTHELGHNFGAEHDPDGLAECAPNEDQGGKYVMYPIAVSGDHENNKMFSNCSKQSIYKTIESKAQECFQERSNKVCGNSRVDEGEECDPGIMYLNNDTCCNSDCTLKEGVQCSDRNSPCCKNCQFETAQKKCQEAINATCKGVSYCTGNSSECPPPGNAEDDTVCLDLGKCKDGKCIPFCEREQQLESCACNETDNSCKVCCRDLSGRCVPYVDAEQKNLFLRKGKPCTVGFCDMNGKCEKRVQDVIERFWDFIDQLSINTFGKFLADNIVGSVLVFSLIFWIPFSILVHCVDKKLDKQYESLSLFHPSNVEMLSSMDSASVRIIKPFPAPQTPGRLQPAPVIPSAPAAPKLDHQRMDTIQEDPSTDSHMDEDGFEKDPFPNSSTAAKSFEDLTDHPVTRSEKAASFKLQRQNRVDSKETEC
KLK7 zymogen act: activators of human kallikrein-7 zymogen | actives 0.9% (n = 370,000) | purified proKLK7, EDANS-DABCYL substrate fluorescence; 100% is mature enzyme control, 0% vehicle | activation, % at 7 µM | P49862;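 active means activation above the mean of all tested compounds plus 3 SD, computed per campaign excluding outliers beyond control limits, cut at about 13% in these data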
ADAM10 inh: ADAM10 inhibition, QFRET primary screen; AID 720582; actives 0.62% (n = 370,000); O14672; inhibition, % at 7 µM; recombinant ADAM10, EDANS/DABCYL FRET peptide cleavage, 3 h;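 active means inhibition above a per-campaign cutoff equal to the mean of compounds falling between control-based bounds plus 3 SD, cut at about 20% in these data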
GRIN3A LBD mod: modulates the human NR3A ligand-binding domain | AID 1259313 | NR3A LBD differential scanning fluorimetry, Tm shift; 0% = protein alone, 100% = glycine-bound protein | Tm shift relative to glycine control, % at 25 µM | actives 2.5% (n = 340,000);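 active means melting temperature shift of at least 10% of the positive control shift, at one fixed dose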
AHR act: activators of human aryl hydrocarbon receptor. P35869. AHR-responsive luciferase reporter cells, luminescence. activation, % at 5 µM. actives 2.5% (n = 320,000). AID 2796; in the data active means activation above about 47%
Large screens that a line does not name were inactive.

CC(C)(C)c1ccc(-c2cn(C[C@H](Cc3ccccc3)n3c(=O)c4ccccc4n3Cc3ccno3)nn2)cc1	none (no result: GRIN3A LBD mod, AHR act)
CCCCCN1CCCCC(NC(=O)Cc2ccccc2)C1=O (stereo not drawn)	none (no result: GRIN3A LBD mod, AHR act)
O=C(NCCCn1ccnc1)Nc1cccc(Cl)c1	AHR act 60
Cc1cccc(-c2cc3nc4c(c(N5CCOCC5)n3n2)CCCC4)c1	none
COCc1cc(N2CCN(C(=O)OC(C)(C)C)C[C@H]2C)ccc1N1CCN(Cc2ccccc2)[C@@H](C)C1	none (no result: GRIN3A LBD mod, AHR act)
COc1cc2c(cc1OC)/C(=C/C(=O)c1cccc([N+](=O)[O-])c1)NCC2	AHR act 79
CC(C)OC(=O)C1=CNCC(C)(C)c2c1[nH]c1cc(F)ccc21	none (no result: rCAG binder, KLK7 zymogen act, GRIN3A LBD mod, AHR act)
O=C(NNC(=O)C1CCN(S(=O)(=O)c2ccc(Cl)cc2)CC1)c1ccc(S(=O)(=O)N2CCCCC2)cc1	GRIN3A LBD mod 22
CN(/N=C/c1cc(Cl)ccc1O)C1=NS(=O)(=O)c2ccccc21	GRIN3A LBD mod 11.8
N#C/C(N)=C(/C#N)N=Cc1cccc(Cl)c1	none
Cc1nn(-c2ccccc2)c(=O)c2ccccc12	AHR act 61
CC(C)(C)S(=O)N1C[C@@H]2CC(=O)C=C2[C@H]1CCO (stereo partly drawn)	none (no result: GRIN3A LBD mod, AHR act)
O=C(NCC1CCCO1)c1cccc(S(=O)(=O)NCc2ccccc2)c1 (stereo not drawn)	none
O=[N+]([O-])c1cc(Cl)ccc1N1CCN(c2cccc(C(F)(F)F)c2)CC1	none
O=C(Nc1nnc(Cc2ccccc2F)s1)c1ccccc1Cl	none
Cc1nn(CCCC(=O)NCc2ccc(Cl)cc2)c(C)c1[N+](=O)[O-]	GRIN3A LBD mod 12
Cc1ccc(NC(=O)C2CCCC2)cc1Cl	none
Cc1ccccc1C(=O)NC(=S)Nc1sc2c(c1C#N)CCC(C)C2 (stereo not drawn)	GRIN3A LBD mod 13.7
COC(=O)C1CN(C2CCCC2)CCS(=O)(=O)N1Cc1cn(Cc2ccccc2)nn1 (stereo not drawn)	none (no result: GRIN3A LBD mod, AHR act)
O=C(COC(=O)COc1ccc(Br)cc1)NCCC1=CCCCC1	GRIN3A LBD mod 12
COc1ccc(-n2c(SCC(=O)NCCCSC)nnc2-c2ccncc2)cc1	none (no result: GRIN3A LBD mod, AHR act)
C[C@H]1C2CC(OC(=O)Nc3cccc(Cl)c3)C(C2)[C@H]2CCCCN21 (stereo partly drawn)	none (no result: GRIN3A LBD mod, AHR act)
Cc1cc(C)cc(N=Cc2[nH]c3ccc(Br)c(Cl)c3c2O)c1	GRIN3A LBD mod 17.7
COc1ccc(CN2C(=O)C(CC(=O)NC3CCCCC3)CC(C(=O)N(C(C)C)C(C)C)=C2C)cc1 (stereo not drawn)	none (no result: GRIN3A LBD mod, AHR act)
Cc1noc(NS(=O)(=O)c2ccc(NC(=O)c3cc(F)c(F)c(F)c3F)cc2)c1C	GRIN3A LBD mod 92 (no result: AHR act)
COc1ccccc1C(=O)Nc1nc(-c2ccc(S(=O)(=O)N3CCOCC3)cc2)cs1	none
CC(=O)c1ccc(NC(=O)NC2CC(=O)N(c3ccc4c(c3)OCCO4)C2)cc1 (stereo not drawn)	GRIN3A LBD mod 14
O=C(N/N=C/c1ccc(OCc2ccccc2)cc1)c1ccncc1	none
Oc1ccccc1-c1n[nH]c(-c2ccccc2O)n1	GRIN3A LBD mod 22.7 (no result: AHR act)
COc1ccc(C2(CNC(=O)c3cccc([N+](=O)[O-])c3)CCOCC2)cc1	none
COc1ccc(C(=O)NC(=S)Nc2cccnc2)cc1[N+](=O)[O-]	AHR act 59
O=C(NCc1cccs1)c1cccc(Nc2nc3ccc(Br)cc3[nH]2)c1	GRIN3A LBD mod 11
Cc1ccc(S(=O)(=O)NCCC(=O)Nc2ccc(Cl)c(Cl)c2)cc1C	GRIN3A LBD mod 13
O=C(O)CCC(=O)N1N=C(c2ccc(Br)cc2)CC1c1cccc(Br)c1 (stereo not drawn)	none
O=C(O)C(=O)/C(=C\c1ccsc1)c1ccc2ccccc2n1	AHR act 77
Clc1ccc(Cc2noc(CN3CCN(c4ccccc4)CC3)n2)c(Cl)c1	none
CC(C)(C)c1ccc(-c2cc(C(=O)NNC(=O)Nc3ccccc3)c3ccccc3n2)cc1	GRIN3A LBD mod 12
Cc1sc2nc(COC(=O)CNC(=O)c3cc(F)ccc3F)[nH]c(=O)c2c1C	none (no result: GRIN3A LBD mod, AHR act)
CCOc1ccc(NC(=O)c2ccc(NS(=O)(=O)c3cccs3)cc2)cc1	GRIN3A LBD mod 23.9
COc1ccc(CC(=O)OCC(=O)N2N=C(c3ccccc3)CC2c2ccc(OC)cc2)cc1 (stereo not drawn)	none
Cc1noc(C)c1S(=O)(=O)N(C)C[C@@H]1OCc2cnnn2CCCC(=O)N([C@@H](C)CO)C[C@@H]1C	none (no result: GRIN3A LBD mod, AHR act)
C#CCOCCOCCOCCNc1nc(N2CCN(C(=O)CCCCCCCCCCNC(=O)[C@H](CO)n3cc(CCCSC)nn3)CC2)nc(N2CCN(C(=O)CCCCCCCCCCNC(=O)[C@H](CCCCN)n3cc(C[C@@H](C)CC)nn3)CC2)n1	none (no result: rCAG binder, ADAM17 inh, KLK7 zymogen act, ADAM10 inh, GRIN3A LBD mod)
O=C(Nc1ccccc1Cl)c1ccc(C(=O)Nc2ccccc2Cl)cc1	none (no result: AHR act)
Cc1ccc(S(=O)(=O)N2CCN(C(=O)CSc3ccc(Cl)cc3)CC2)cc1	none

Source: PubChem
